Source: PubChem BioAssay (NCI)
The panel holds about 79,000 compounds, 15% with a hit somewhere; the sample as a whole holds those more often. Values without a mark were called inactive. Active and inactive are the calls of the source. No stated cut-off is given here; in the data, active means growth inhibition above about 70%; inactive means the rest.

How the values were obtained:
[1] = NCI Yeast Anticancer Drug Screen. Data for the rad52 strain (AID 147);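 further: 0% = growth of vehicle-treated control cultures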; details: S. cerevisiae rad52 mutant growth inhibition, hits give high values
Procedure, shortened: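 Here a repair-compromised yeast strain receives each compound; its growth is then quantified and normalised to vehicle-only controls.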

[2] = NCI Yeast Anticancer Drug Screen. Data for the rad50EPP+ strain (AID 151);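 further: 0% = growth of vehicle-treated control cultures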; details: S. cerevisiae rad50 mutant strain, hits give high values
Procedure, shortened: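 Read-out is yeast growth inhibition relative to vehicle; cells used were the rad50EPP+ strain.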

[3] = NCI Yeast Anticancer Drug Screen. Data for the mgt1 strain (AID 153); details: S. cerevisiae mgt1 mutant growth inhibition, hits give high values
Procedure, shortened: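 Measured: inhibition of mgt1 yeast growth by compound, normalized to vehicle-treated cultures.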

[4] = NCI Yeast Anticancer Drug Screen. Data for the rad50 strain (AID 155);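 further: 0% = growth of vehicle-only cultures of the same strain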; details: S. cerevisiae rad50 strain growth inhibition, hits give high values
Procedure, shortened: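 Cells are treated with compound, grown, and their growth is then scored against vehicle-only cultures of the same repair-deficient yeast strain.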

[5] = NCI Yeast Anticancer Drug Screen. Data for the mec2-1 strain (AID 157); details: S. cerevisiae mec2-1 strain, hits give high values
Procedure, shortened: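 Using mec2-1 yeast: add compound, measure growth, express inhibition versus vehicle-treated cultures.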

[6] = NCI Yeast Anticancer Drug Screen. Data for the sgs1 mgt1 strain (AID 161);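 further: 0% = growth of cultures given vehicle only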; details: S. cerevisiae sgs1 mgt1 strain, hits give high values
Procedure, shortened: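 Compounds are added to genetically altered yeast, and growth is compared with cultures given vehicle alone to give percent inhibition.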

[7] = NCI Yeast Anticancer Drug Screen. Data for the CLN2oe strain (AID 163);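 further: 0% = growth of vehicle-only control cultures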; details: S. cerevisiae CLN2oe strain, hits give high values
Procedure, shortened: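 Whole-cell yeast growth assay. A strain engineered for altered cell-cycle control received compound, and inhibition relative to vehicle-treated cultures was recorded.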

[8] = NCI Yeast Anticancer Drug Screen. Data for the cln2 rad14 strain (AID 165);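 further: 0% = growth equal to vehicle treated cultures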; details: S. cerevisiae cln2 rad14 strain, hits give high values
Procedure, shortened: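 Yeast strain cln2 rad14, bearing defects in cell cycle control and DNA repair, serves as the test system; values reflect growth inhibition compared with vehicle.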

[9] = NCI Yeast Anticancer Drug Screen. Data for the bub3 strain (AID 167); details: S. cerevisiae bub3 mutant strain, hits give high values
Procedure, shortened: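 Part of a panel of yeast mutants defective in DNA damage repair or cell cycle regulation. Each strain is grown with compound, and inhibition is calculated relative to solvent-treated cultures.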

[10] = NCI Yeast Anticancer Drug Screen. Data for the wt2 strain (AID 169);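 further: 0% = growth of vehicle-treated yeast cultures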; details: S. cerevisiae wt2 strain growth inhibition, hits give high values
Procedure, shortened: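 Treated yeast vs. vehicle-treated yeast: growth inhibition determined.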

[11] = NCI Yeast Anticancer Drug Screen. Data for the mlh1 strain (AID 171);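 further: 0% = growth of vehicle-treated control cultures of the same strain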; details: S. cerevisiae mlh1 strain growth inhibition, hits give high values
Procedure, shortened: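 A yeast strain with a defined genetic lesion serves as the test organism. Cultures receive compound or vehicle, and growth is measured.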

[12] = NCI Yeast Anticancer Drug Screen. Data for the sgs1 strain (AID 173);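 further: 0% = growth of vehicle-only control cultures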; details: S. cerevisiae sgs1 mutant, hits give high values
Procedure, shortened: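 A genetically defined yeast mutant is incubated with the test compound, and its growth is compared to that of the same strain given vehicle.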

[13] = NCI Yeast Anticancer Drug Screen. Data for the mlh1 rad18 strain (AID 175); details: S. cerevisiae mlh1 rad18 strain growth inhibition, hits give high values
Procedure, shortened: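 Steps: expose repair-defective yeast to compound; measure growth; express inhibition against vehicle-treated controls.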

[14] = NCI Yeast Anticancer Drug Screen. Data for the rad18 strain (AID 177); details: S. cerevisiae rad18 mutant growth inhibition, hits give high values
Procedure, shortened: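 Measured value is growth inhibition of a yeast strain bearing a DNA repair alteration, referenced to vehicle-treated cells.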

[15] = at 5.0 µM (retest, dose inferred, filed as 0.5)
[16] = at 50.0 µM (retest, dose inferred, filed as 5.0)

S=C1C(=Nc2ccccc2)N(c2ccccc2)/C(=N\c2ccccn2)N1c1ccccc1
growth inhibition ([1]; at 1.2 µM): -2%
growth inhibition ([1]; at 3.7 µM): 1%
growth inhibition ([1]; at 11.0 µM): 44%
growth inhibition ([1]; at 33.0 µM): 99% (active)
growth inhibition ([1]; at 100.0 µM): 93% (active)
growth inhibition ([2]; at 1.2 µM): -3%
growth inhibition ([2]; at 3.7 µM): -4%
growth inhibition ([2]; at 11.0 µM): -3%
growth inhibition ([2]; at 33.0 µM): 11%
growth inhibition ([2]; at 100.0 µM): 37%
growth inhibition ([3]; at 1.2 µM): -6%
growth inhibition ([3]; at 3.7 µM): -5%
growth inhibition ([3]; at 11.0 µM): 36%
growth inhibition ([3]; at 33.0 µM): 99% (active)
growth inhibition ([3]; at 100.0 µM): 97% (active)
growth inhibition ([4]; at 1.2 µM): -3%
growth inhibition ([4]; at 3.7 µM): -2%
growth inhibition [4, 15]: 41%
growth inhibition ([4]; at 11.0 µM): 46%
growth inhibition ([4]; at 33.0 µM): 98% (active)
growth inhibition [4, 16]: 97% (active)
growth inhibition ([4]; at 50.0 µM): 98.1% (active)
growth inhibition ([4]; at 100.0 µM): 91% (active)
growth inhibition ([5]; at 1.2 µM): -7%
growth inhibition ([5]; at 3.7 µM): -1%
growth inhibition [5, 15]: 24%
growth inhibition ([5]; at 11.0 µM): 28%
growth inhibition ([5]; at 33.0 µM): 99% (active)
growth inhibition [5, 16]: 98% (active)
growth inhibition ([5]; at 50.0 µM): 97.9% (active)
growth inhibition ([5]; at 100.0 µM): 97% (active)
growth inhibition [6, 15]: 10%
growth inhibition [6, 16]: 98% (active)
growth inhibition ([6]; at 50.0 µM): 98% (active)
growth inhibition ([7]; at 1.2 µM): -8%
growth inhibition ([7]; at 3.7 µM): -11%
growth inhibition ([7]; at 11.0 µM): 37%
growth inhibition ([7]; at 33.0 µM): 99% (active)
growth inhibition ([7]; at 100.0 µM): 97% (active)
growth inhibition [8, 15]: 28%
growth inhibition [8, 16]: 97% (active)
growth inhibition ([8]; at 50.0 µM): 97.4% (active)
growth inhibition ([9]; at 1.2 µM): -7%
growth inhibition ([9]; at 3.7 µM): -13%
growth inhibition [9, 15]: 0%
growth inhibition ([9]; at 11.0 µM): 31%
growth inhibition ([9]; at 33.0 µM): 99% (active)
growth inhibition [9, 16]: 97% (active)
growth inhibition ([9]; at 50.0 µM): 97.7% (active)
growth inhibition ([9]; at 100.0 µM): 99% (active)
growth inhibition ([10]; at 1.2 µM): -4%
growth inhibition ([10]; at 3.7 µM): -2%
growth inhibition ([10]; at 11.0 µM): 27%
growth inhibition ([10]; at 33.0 µM): 99% (active)
growth inhibition ([10]; at 100.0 µM): 95% (active)
growth inhibition ([11]; at 1.2 µM): -5%
growth inhibition ([11]; at 3.7 µM): -2%
growth inhibition ([11]; at 11.0 µM): 37%
growth inhibition ([11]; at 33.0 µM): 99% (active)
growth inhibition ([11]; at 100.0 µM): 96% (active)
growth inhibition ([12]; at 1.2 µM): -2%
growth inhibition ([12]; at 3.7 µM): 4%
growth inhibition ([12]; at 11.0 µM): 66%
growth inhibition ([12]; at 33.0 µM): 99% (active)
growth inhibition ([12]; at 100.0 µM): 94% (active)
growth inhibition [13, 15]: 76% (active)
growth inhibition [13, 16]: 97% (active)
growth inhibition ([13]; at 50.0 µM): 97.8% (active)
growth inhibition ([14]; at 1.2 µM): -3%
growth inhibition ([14]; at 3.7 µM): -3%
growth inhibition ([14]; at 11.0 µM): 57%
growth inhibition ([14]; at 33.0 µM): 99% (active)
growth inhibition ([14]; at 100.0 µM): 87% (active)
